# PubChem BioAssay AID624162 (National Center for Advancing Translational Sciences (NCATS), 2012)
# The list shows a part of the results. Inconclusive results are not listed. A number with no mark means an inactive call. Calls follow the shape of the dose curve; as a rule, active = well fitted inhibition curve with a large enough effect; inconclusive = small, poorly fitted or top-dose-only effect; inactive = no such curve, though single readings can be large or run the other way.
# Biological target: Histone-lysine N-methyltransferase 2A (Homo sapiens) (UniProt Q03164)
# Test: qHTS Fluorescence Polarization (FP) Assay for Inhibitors of MLL CXXC domain - DNA interaction: HTRF Assay; also: nearly all actives have a fitted effect of over 80% in size
# Settings: MLL CXXC-DNA binding, biochemical; series mostly up to 172 µM; activity change, negative = inhibition: at the top concentration
# Source text: The MLL (Mixed Lineage Luekemia) gene is involved in chromosomal translocation that results in either acute lymphoid leukemia (ALL) or acute myeloid leukemia (AML). Chromasomal translocation of MLL gene is responsible for the fusion of N-terminal MLL to more than 60 different partner genes in frame. Many of the MLL partner genes contain transcription activation domains or function as transcriptional activators. Despite the heterogeneity of fusion partners, the N-terminus of MLL fusion proteins always consists of the N-terminal menin binding motif and the CXXC domain. The MLL-CXXC domain specifically recognizes unmethylated CpG sequences of the HOX-A gene. Disruption of the MLL-CXXC and HOX-A gene interaction leads to down regulation of HOX-A gene expression and may potentially reverse leukemogenesis. We have miniaturized and optimized an in-vitro assay to screen for inhibitors of the MLL-CXXC domain and HOX-A DNA interaction, which could have utility in MLL fusion leukemias.
# This is a hit validation assay that tests this hits identified in the primary screen in this secondary screen, using an HTRF a read-out.
# NIH Molecular Libraries Probe Production Network [MLPCN]
# NIH Chemical Genomics Center [NCGC]
# PI Name: John Bushweller, University of Virgina
# One microliter of 7microM GST-MLL-CXXC solution prepared in assay buffer (50 mM TRIS-HCl pH 7.5, 50 mM NaCl, 1 mM DTT, 0.05% BSA) was dispesed into a 1536 well plate. Compound solution and unlabeled HOX-A9 was tranferred into the assay plate using the Kalypsys 1536-pin tool and incubated at room temperature for 5 min. One microL of 50nM Biotinylated-HOX-A9 solution prepared in assay buffer was dispensed into the assay plate; centrifuge for 30 seconds at 1000 RPM; and incubated for 30 min at room temperature. Next, 3 microL/well detection reagent mixture of 2.8 nM Eu3+-Cryptate-anti-GST-AB and 100 nM Streptavidin linked XL665 (Cisbio, MA) was added. RT-FRET read was taken after 60min of room temp incubation using the PerkinElmer Envision plate reader equipped with Eu3+ HTRF optimized filter set; EX 337nm / EM […].
# % is scaled to controls: 0 for no effect and ±100 for the full control effect.
# Sequence of Histone-lysine N-methyltransferase 2A (Homo sapiens) (Q03164 whole entry, looked up, the tested form may be a part): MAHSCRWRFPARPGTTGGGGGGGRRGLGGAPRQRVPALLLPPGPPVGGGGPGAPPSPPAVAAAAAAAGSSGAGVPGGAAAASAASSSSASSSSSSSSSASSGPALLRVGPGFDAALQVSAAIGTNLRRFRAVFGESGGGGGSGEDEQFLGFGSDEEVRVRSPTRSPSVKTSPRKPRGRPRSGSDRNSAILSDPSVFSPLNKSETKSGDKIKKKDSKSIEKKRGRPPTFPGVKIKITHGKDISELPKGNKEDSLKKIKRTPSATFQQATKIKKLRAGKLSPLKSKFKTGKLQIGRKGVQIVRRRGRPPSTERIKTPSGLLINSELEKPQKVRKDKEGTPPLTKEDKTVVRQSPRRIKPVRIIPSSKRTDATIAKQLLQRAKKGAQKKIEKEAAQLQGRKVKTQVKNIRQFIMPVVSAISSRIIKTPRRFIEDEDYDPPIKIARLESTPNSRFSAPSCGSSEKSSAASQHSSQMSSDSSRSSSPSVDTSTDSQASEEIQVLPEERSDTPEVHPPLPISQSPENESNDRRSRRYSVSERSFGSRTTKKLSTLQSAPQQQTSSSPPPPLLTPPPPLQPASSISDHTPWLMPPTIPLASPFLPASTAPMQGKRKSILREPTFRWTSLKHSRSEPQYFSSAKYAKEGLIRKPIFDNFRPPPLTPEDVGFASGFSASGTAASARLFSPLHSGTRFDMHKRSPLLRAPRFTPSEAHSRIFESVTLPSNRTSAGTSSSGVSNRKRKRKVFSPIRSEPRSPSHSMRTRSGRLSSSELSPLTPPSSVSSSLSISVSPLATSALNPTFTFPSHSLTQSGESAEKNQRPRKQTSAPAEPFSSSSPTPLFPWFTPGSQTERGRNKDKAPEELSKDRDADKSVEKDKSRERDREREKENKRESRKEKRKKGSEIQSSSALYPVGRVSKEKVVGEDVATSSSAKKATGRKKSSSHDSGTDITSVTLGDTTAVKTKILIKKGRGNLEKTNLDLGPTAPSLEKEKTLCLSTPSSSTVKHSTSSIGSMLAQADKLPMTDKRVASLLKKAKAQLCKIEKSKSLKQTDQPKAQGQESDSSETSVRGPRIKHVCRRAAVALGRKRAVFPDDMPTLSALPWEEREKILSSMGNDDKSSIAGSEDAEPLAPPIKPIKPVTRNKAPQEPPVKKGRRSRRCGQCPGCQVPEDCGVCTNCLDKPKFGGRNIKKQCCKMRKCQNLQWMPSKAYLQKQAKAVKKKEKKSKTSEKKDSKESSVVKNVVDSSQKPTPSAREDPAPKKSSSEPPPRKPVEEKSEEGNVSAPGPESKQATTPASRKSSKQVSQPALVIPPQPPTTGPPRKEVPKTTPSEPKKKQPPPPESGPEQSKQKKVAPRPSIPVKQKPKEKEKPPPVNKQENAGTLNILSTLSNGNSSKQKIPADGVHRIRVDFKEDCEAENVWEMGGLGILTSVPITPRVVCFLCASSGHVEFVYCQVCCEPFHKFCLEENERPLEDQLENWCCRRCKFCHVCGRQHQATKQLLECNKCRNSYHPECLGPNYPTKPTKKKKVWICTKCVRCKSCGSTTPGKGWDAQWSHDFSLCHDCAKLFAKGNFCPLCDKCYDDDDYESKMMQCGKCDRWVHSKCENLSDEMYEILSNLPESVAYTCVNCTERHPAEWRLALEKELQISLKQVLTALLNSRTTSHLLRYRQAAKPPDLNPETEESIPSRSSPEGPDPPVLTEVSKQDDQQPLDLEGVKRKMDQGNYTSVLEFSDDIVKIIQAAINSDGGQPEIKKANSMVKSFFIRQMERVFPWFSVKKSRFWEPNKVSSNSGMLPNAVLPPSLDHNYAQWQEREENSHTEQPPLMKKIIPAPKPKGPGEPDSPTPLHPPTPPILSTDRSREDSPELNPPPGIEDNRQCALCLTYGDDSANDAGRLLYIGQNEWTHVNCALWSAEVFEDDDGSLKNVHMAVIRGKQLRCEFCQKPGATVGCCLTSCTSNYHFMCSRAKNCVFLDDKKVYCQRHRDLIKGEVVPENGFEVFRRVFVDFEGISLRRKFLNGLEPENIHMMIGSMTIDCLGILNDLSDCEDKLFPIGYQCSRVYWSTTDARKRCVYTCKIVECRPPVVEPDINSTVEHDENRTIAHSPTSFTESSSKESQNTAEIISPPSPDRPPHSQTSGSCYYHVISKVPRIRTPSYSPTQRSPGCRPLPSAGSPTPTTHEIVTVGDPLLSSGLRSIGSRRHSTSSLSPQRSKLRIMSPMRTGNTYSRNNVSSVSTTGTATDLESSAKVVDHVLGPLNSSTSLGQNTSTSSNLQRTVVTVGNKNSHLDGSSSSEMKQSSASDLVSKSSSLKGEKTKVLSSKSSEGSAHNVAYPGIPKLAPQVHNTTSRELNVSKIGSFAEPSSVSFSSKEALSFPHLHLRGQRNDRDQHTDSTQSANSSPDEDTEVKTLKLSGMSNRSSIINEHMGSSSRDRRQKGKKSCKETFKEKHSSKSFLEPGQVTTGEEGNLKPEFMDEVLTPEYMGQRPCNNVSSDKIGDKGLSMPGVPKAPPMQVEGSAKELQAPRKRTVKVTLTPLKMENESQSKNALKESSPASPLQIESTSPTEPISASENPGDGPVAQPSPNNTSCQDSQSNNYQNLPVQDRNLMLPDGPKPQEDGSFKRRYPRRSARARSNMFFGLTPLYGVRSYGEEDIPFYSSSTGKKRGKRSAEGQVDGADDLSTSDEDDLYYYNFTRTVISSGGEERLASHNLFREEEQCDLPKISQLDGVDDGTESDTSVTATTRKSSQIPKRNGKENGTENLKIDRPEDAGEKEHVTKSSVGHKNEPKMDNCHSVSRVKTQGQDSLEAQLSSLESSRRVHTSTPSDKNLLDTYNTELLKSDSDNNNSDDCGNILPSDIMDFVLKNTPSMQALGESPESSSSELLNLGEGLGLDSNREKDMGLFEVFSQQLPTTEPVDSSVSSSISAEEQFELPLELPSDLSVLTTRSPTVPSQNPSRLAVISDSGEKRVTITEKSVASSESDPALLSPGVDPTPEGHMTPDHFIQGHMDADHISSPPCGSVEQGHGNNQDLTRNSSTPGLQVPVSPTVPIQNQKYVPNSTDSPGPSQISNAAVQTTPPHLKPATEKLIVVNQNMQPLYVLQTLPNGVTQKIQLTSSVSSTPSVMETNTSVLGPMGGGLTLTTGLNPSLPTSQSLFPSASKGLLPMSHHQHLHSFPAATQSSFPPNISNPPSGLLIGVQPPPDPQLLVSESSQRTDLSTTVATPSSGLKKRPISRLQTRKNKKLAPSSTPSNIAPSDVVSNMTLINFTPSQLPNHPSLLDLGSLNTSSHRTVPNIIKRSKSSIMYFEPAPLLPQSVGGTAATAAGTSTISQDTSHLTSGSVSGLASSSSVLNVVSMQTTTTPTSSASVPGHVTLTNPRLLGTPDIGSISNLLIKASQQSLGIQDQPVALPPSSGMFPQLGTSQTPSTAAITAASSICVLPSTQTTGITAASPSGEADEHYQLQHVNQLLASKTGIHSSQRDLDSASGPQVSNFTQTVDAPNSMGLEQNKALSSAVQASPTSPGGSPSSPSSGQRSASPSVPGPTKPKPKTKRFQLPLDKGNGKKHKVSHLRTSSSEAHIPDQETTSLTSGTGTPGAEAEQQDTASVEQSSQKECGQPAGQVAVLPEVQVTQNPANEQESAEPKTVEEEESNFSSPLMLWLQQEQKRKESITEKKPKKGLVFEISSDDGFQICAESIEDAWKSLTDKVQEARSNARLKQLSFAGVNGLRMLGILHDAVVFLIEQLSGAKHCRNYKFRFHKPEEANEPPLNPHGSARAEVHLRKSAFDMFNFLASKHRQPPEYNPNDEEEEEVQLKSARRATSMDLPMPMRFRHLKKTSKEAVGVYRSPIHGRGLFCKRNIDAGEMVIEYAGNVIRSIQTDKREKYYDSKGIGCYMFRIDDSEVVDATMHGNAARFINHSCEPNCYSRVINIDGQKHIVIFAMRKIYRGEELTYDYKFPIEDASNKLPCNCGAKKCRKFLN
row,Structure (SMILES),"activity change, negative = inhibition"
1,COc1ccc(S(=O)(=O)/N=C2\C=C(NS(=O)(=O)c3ccccc3)C(=O)c3ccccc32)cc1,74.8%
2,O=C1NN(c2ccccc2)C(=O)/C1=C/c1ccc(-c2cccc(C(=O)O)c2)o1,7.82%
3,COc1ccc(-c2onc3ccc(C(C)=O)cc23)cc1,6.05%
4,COc1cc(/C=C2/C(=O)NN(c3ccc(F)cc3)C2=O)cc([N+](=O)[O-])c1O,84.9%
